Results filed as inconclusive are left out. The source holds several records for some structures; these can differ, active in one and inactive in another. The source made the active and inactive calls. Unless noted, the call rests on the fitted dose curve; in most records, active means well fitted curve in the direction sought with a large enough effect in the repeat runs; inconclusive means weak or mixed curves; inactive means no such curve, though single readings can be large; an effect the other way counts as inactive or inconclusive.
Columns and labels:
[1] = qHTS assay to identify small molecule agonists of the peroxisome proliferator-activated receptor delta (PPARd) signaling pathway - cell viability counter screen (AID 743211); further: nearly all actives have a fitted effect of over 55% in size; further: potency means the concentration at half of the fitted maximal effect
Summary of the method: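 Read-out: CellTiter-Glo luminescence, 30 min RT, measured in the same wells as the beta-lactamase reporter. Cells: GeneBLAzer PPAR delta UAS-bla HEK293H, 3000 cells/well, compound exposure 17 h at 37C.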

[2] = qHTS assay to identify small molecule antagonists of the peroxisome proliferator-activated receptor delta (PPARd) signaling pathway - cell viability counter screen (AID 743213); further: nearly all actives have a fitted effect of over 50% in size; further: potency means the concentration at half of the fitted maximal effect
Summary of the method: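 Agonist-stimulated (L165041, 300 nM final) HEK293H PPARd UAS-bla cells are exposed to compounds for 17 h at 37 C, and ATP-based luminescence (CellTiter-Glo) from the same wells reports cytotoxicity.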

[3] = target: Peroxisome proliferator-activated receptor delta (Homo sapiens) (UniProt Q03181); assay: qHTS assay to identify small molecule antagonists of the peroxisome proliferator-activated receptor delta (PPARd) signaling pathway (AID 743215; active means well fitted inhibition curve with a large enough effect in the signal ratio in the repeat runs, not every such curve was filed as active; the % refers to the signal ratio; further: potency means the concentration at half of the fitted maximal effect)
Summary of the method: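 Read-out is beta-lactamase FRET fluorescence, measured 2 h after substrate addition at room temperature. Beforehand, UAS-bla HEK293H cells carrying the PPARd reporter were exposed to compounds with L165041 at 300 nM final for 17 h at 37 C.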

[4] = target: Bile acid receptor (Homo sapiens) (UniProt Q96RI1); assay: qHTS assay to identify small molecule antagonists of the farnesoid-X-receptor (FXR) signaling pathway (AID 743217; active means well fitted inhibition curve with a large enough effect in the signal ratio in the repeat runs, not every such curve was filed as active; the % refers to the signal ratio; further: potency means the concentration at half of the fitted maximal effect)
Summary of the method: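 HEK 293T FXR-UAS-bla, 5000 cells/well; compound + CDCA 50 uM final; 16 h, 37 °C; B/G FRET substrate 2 h RT; fluorescence.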

[5] = qHTS assay to identify small molecule agonists of the farnesoid-X-receptor (FXR) signaling pathway - cell viability counter screen (AID 743218); further: nearly all actives have a fitted effect of over 45% in size
Summary of the method: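 HEK 293T FXR-bla cells; 5 h pre-incubation, 16 h compound exposure at 37 C; LiveBLAzer substrate 2 h RT, then CellTiter-Glo 30 min RT, luminescence.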

[6] = target: Bile acid receptor (Homo sapiens) (UniProt Q96RI1); assay: qHTS assay to identify small molecule agonists of the farnesoid-X-receptor (FXR) signaling pathway (AID 743220; active means well fitted activation curve with a large enough effect in the signal ratio in the repeat runs, not every such curve was filed as active; the % refers to the signal ratio; further: potency means the concentration at half of the fitted maximal effect)
Summary of the method: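 Beta-lactamase reporter under UAS control in GeneBLAzer FXR HEK 293T cells (5000/well) measured with LiveBLAzer FRET substrate after 2 h at room temperature. Compound exposure lasted 16 h at 37C.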

[7] = qHTS assay to identify small molecule antagonists of the farnesoid-X-receptor (FXR) signaling pathway - cell viability counter screen (AID 743221; active means well fitted cell-killing curve with a large enough effect in the repeat runs, not every such curve was filed as active; further: nearly all actives have a fitted effect of over 50% in size)
Summary of the method: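 HEK 293T FXR-bla cells, 5 h pre-incubation; compound + CDCA 50 uM final, 16 h, 37 C; beta-lactamase FRET read first, then CellTiter-Glo luminescence, 30 min RT.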

[8] = target: Vitamin D3 receptor (Homo sapiens) (UniProt P11473); assay: qHTS assay to identify small molecule agonists of the vitamin D receptor (VDR) signaling pathway (AID 743222; calls by dose curve)
Summary of the method: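 VDR-bla cells, 2,000/well; 4 h preincubation 37C; cpd (DMSO) 16 h; LiveBLAzer B/G substrate 2 h RT; fluorescence intensity read.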

[9] = qHTS assay to identify small molecule agonists of the vitamin D receptor (VDR) signaling pathway - cell viability counter screen (AID 743224); further: nearly all actives have a fitted effect of over 50% in size; further: potency means the concentration at half of the fitted maximal effect
Summary of the method: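 Luminescence from CellTiter-Glo, read after 30 min at room temperature, reports viability of VDR-bla cells treated with compounds for 16 h at 37C in the wells used for the beta-lactamase FRET read.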

[10] = qHTS assay to identify small molecule antagonists of the vitamin D receptor (VDR) signaling pathway - cell viability counter screen (AID 743225); further: nearly all actives have a fitted effect of over 50% in size
Summary of the method: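 Viability counter screen run in the same wells as the beta-lactamase reporter assay: HEK 293T VDR-UAS-bla cells, 16 h compound exposure at 37C with 3 nM (final) 1-alpha,25-dihydroxyvitamin D3. CellTiter-Glo luminescence, 30 min, room temperature.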

[11] = qHTS assay to identify small molecule agonists of the NFkB signaling pathway (AID 1159509; active means well fitted curve in the direction sought with a large enough effect in the signal ratio in the repeat runs, not every such curve was filed as active; the % refers to the signal ratio; further: series mostly up to about 61 µM)
Summary of the method: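 NFkB-bla ME-180 cells carry a beta-lactamase reporter under an NF-kB response element. They were plated overnight, then exposed to compounds for 5 h at 37 C. Read-out is LiveBLAzer FRET after 1.5 hr at room temperature (405 nm excitation; 460/530 nm emission).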

[12] = qHTS assay to identify small molecule agonists of the NFkB signaling pathway - cell viability counter screen (AID 1159515; calls by dose curve; further: series mostly up to about 61 µM; nearly all actives have a fitted effect of over 55% in size)
Summary of the method: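 Luminescence from CellTiter-Glo (30 min, room temperature) gives viability, measured in the same wells as the beta-lactamase reporter read. Cells were NFkB-bla ME-180, 2,000 per well, treated 5 hr with compounds.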

[13] = qHTS assay to identify small molecule agonists of the endoplasmic reticulum stress response signaling pathway (AID 1159516; active means well fitted activation curve with a large enough effect in the signal ratio in the repeat runs, not every such curve was filed as active; the % refers to the signal ratio)
Summary of the method: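 Read-out is beta-lactamase cleavage of a FRET substrate (405 nm excitation; 460 and 530 nm emissions) in ESRE-bla HeLa cells after a 5 hr compound exposure at 37 C. Substrate incubation ran 2 hr at room temperature.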

[14] = qHTS assay to identify small molecule agonists of the endoplasmic reticulum stress response signaling pathway - cell viability counter screen (AID 1159517; calls by dose curve)
Summary of the method: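 HeLa cells carrying an ESRE-driven beta-lactamase reporter receive compound for 5 hr at 37 C. Cell viability is then gauged with CellTiter-Glo by luminescence, 30 min at room temperature.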

[15] = qHTS assay to identify small molecule antagonists of the retinoid-related orphan receptor gamma (ROR-gamma) signaling pathway - cell viability counter screen (AID 1159520); further: nearly all actives have a fitted effect of over 50% in size
Summary of the method: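 Cytotoxicity was read from cellular ATP (CellTiter-Glo luminescence) after 16 hr at 37 C with 1 uM doxycycline induction. The inducer was added 2 hr after compound transfer to Tet-on ROR gamma CHO cells.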

[16] = qHTS assay to identify small molecule agonists of the AP-1 signaling pathway (AID 1159526; calls by dose curve)
[17] = target: Peroxisome proliferator-activated receptor delta (Homo sapiens) (UniProt Q03181); assay: qHTS assay to identify small molecule agonists of the peroxisome proliferator-activated receptor delta (PPARd) signaling pathway (AID 743212; calls by dose curve)
Summary of the method: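 HEK293H PPARd-bla cells; 5 h preincubation 37 C/5% CO2; compound (DMSO) 37 C; LiveBLAzer B/G FRET substrate 2 h RT; fluorescence intensity.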

[18] = target: Vitamin D3 receptor (Homo sapiens) (UniProt P11473); assay: qHTS assay to identify small molecule antagonists of the vitamin D receptor (VDR) signaling pathway (AID 743223; active means well fitted inhibition curve with a large enough effect in the signal ratio in the repeat runs, not every such curve was filed as active; the % refers to the signal ratio)
Summary of the method: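 Beta-lactamase reporter read-out: FRET substrate fluorescence after 2 h at room temperature, following 16 h exposure of VDR-bla cells to test compound plus 3 nM (final) 1alpha,25-dihydroxyvitamin D3 agonist at 37C.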

[19] = qHTS assay to identify small molecule agonists of the AP-1 signaling pathway - cell viability counter screen (AID 1159525; calls by dose curve; further: nearly all actives have a fitted effect of over 55% in size)
Summary of the method: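 Luminescent ATP readout (Cell Titer Glo, 30 min RT), normalised to DMSO and tetra n-octyl ammonium bromide controls. Cells were ME-180 AP-1-bla in 0.5% dialyzed FBS Opti-MEM, with a 5 h, 37 °C compound exposure.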

[20] = target: Nuclear receptor ROR-gamma (Homo sapiens) (UniProt P51449); assay: qHTS assay to identify small molecule antagonists of the retinoid-related orphan receptor gamma (ROR-gamma) signaling pathway (AID 1159521; further: nearly all actives have a fitted effect of over 50% in size; further: potency means the concentration at half of the fitted maximal effect)
Summary of the method: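 Luminescence readout (ONE-Glo, 30 min RT) after 16 h doxycycline induction; loss of signal scored as antagonism. CHO cells with TET-inducible RORγ and RORE-LUC reporter; compounds added 2 h before 1 uM final doxycycline.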

Measured: Potency

Peroxisome proliferator-activated receptor delta (Homo sapiens), sequence (Q03181 whole entry, looked up): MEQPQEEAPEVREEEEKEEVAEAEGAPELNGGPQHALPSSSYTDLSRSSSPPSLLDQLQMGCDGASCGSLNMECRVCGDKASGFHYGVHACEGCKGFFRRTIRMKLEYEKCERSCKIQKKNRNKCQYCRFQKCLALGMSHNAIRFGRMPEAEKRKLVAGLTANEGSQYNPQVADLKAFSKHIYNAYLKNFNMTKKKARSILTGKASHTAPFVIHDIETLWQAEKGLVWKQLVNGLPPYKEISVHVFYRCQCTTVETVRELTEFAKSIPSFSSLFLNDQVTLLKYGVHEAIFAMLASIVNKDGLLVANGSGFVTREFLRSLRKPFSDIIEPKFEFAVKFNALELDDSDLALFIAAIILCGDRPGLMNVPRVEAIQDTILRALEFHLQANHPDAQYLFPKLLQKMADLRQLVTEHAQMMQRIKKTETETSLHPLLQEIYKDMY
Vitamin D3 receptor (Homo sapiens), sequence (P11473 whole entry, looked up): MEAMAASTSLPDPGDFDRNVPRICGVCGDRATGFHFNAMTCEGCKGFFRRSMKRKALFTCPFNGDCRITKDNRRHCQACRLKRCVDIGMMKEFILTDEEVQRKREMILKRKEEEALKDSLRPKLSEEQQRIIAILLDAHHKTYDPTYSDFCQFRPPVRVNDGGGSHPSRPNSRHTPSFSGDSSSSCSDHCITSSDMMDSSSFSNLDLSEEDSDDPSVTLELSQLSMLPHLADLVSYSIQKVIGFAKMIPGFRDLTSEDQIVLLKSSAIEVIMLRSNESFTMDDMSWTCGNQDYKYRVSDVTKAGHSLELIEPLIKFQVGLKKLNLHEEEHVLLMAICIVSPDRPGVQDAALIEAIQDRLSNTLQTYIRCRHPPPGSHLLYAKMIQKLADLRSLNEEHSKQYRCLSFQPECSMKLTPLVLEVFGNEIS
Bile acid receptor (Homo sapiens), sequence (Q96RI1 whole entry, looked up): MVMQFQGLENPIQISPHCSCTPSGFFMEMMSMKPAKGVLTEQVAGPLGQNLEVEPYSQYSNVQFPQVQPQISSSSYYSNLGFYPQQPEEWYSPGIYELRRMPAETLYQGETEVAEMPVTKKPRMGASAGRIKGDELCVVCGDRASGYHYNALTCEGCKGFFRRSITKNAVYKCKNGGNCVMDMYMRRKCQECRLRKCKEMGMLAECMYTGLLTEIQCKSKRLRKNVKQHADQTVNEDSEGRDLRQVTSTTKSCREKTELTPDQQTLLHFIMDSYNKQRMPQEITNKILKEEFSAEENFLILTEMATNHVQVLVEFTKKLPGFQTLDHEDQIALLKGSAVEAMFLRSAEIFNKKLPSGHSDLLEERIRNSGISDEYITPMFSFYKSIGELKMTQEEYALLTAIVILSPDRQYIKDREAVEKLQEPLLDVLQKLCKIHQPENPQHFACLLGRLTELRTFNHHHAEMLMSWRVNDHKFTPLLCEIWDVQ

C=CCOC(=O)/C=C\C(=O)OCC=C
not listed: [17] | [18] | [19] | [20]
inactive: all other assays above

CC(=O)CC(c1ccc([N+](=O)[O-])cc1)c1c(O)c2ccccc2oc1=O (stereo not drawn)
not listed: [4] | [6] | [18] | [19] | [20]
inactive: all other assays above

CN(C)CCOC1=Cc2ccccc2Sc2ccc(Cl)cc21
active: [1] 26.6 µM | [2] 26.6 µM
inactive: [17] | [4] | [6] | [8] | [9] | [11] | [12] | [13] | [14] | [15]

CC1(C)O[C@@H]2C[C@H]3[C@@H]4CCC5=CC(=O)C=C[C@]5(C)[C@H]4[C@@H](O)C[C@]3(C)[C@]2(C(=O)CO)O1
not listed: [3] | [4] | [6] | [10] | [16] | [17] | [19] | [20]
inactive: all other assays above

CCCCC1C(=O)N(c2ccccc2)N(c2ccc(O)cc2)C1=O (stereo not drawn)
inactive: [2] | [3] | [5] | [9] | [10] | [11] | [12] | [13] | [14]

COCCOC(=O)C1=C(C)NC(C)=C(C(=O)OC/C=C/c2ccccc2)C1c1cccc([N+](=O)[O-])c1 (stereo not drawn)
active: [6] 9.44 µM
not listed: [1] | [4] | [8] | [15] | [16] | [17] | [20]
inactive: all other assays above

C=CC(=C)CCCC(C)(C)OC(C)=O
not listed: [4] | [6] | [10] | [14] | [18]
inactive: all other assays above

C(=C\c1ccccc1)/CN1CCN(C(c2ccccc2)c2ccccc2)CC1
inactive: [6] | [7] | [8] | [18] | [10] | [11] | [12] | [13] | [14]
active: [1] 29.8 µM

COCc1c(C(C)C)nc(C(C)C)c(/C=C/[C@@H](O)C[C@@H](O)CC(=O)O)c1-c1ccc(F)cc1
not listed: [2] | [4] | [6] | [7] | [15] | [18] | [20]
inactive: all other assays above

O=C(O)c1cccnc1C(=O)O
not listed: [3] | [4] | [6] | [8] | [14] | [17] | [18]
inactive: all other assays above

C[N+]1(C)CCC(=C(c2ccccc2)c2ccccc2)CC1
not listed: [3] | [14] | [17] | [19]
inactive: all other assays above

Cc1nccn1-c1ccc(Sc2cccc(C3(C(N)=O)CCOCC3)c2)cc1
active: [20] 5.45 µM
not listed: [4] | [5] | [8] | [9] | [15] | [17] | [18] | [19]
inactive: all other assays above

Cc1nc2ccccc2s1
not listed: [4] | [6] | [14] | [18] | [19]
inactive: all other assays above

CCCCN(CCCC)C(=S)SSC(=S)N(CCCC)CCCC
active: [3] 21.7 µM | [9] 12.2 µM
inactive: [1] | [7] | [18] | [11] | [12] | [13] | [14] | [19]

Cc1oncc1C(=O)Nc1ccc(C(F)(F)F)cc1
38.9 µM (active) and inactive: [9]
54.9 µM (active) and inactive: [1]
active: [2] 49 µM
not listed: [8] | [14] | [18]
inactive: all other assays above

c1cnc2c(n1)CCCC2
not listed: [4] | [6] | [14]
inactive: all other assays above

Cc1cc2nc3ccc(=[N+](C)C)cc-3sc2cc1N
active: [4] 10.6 µM
not listed: [1] | [5] | [9] | [15] | [16] | [19]
inactive: all other assays above

CC1=CC(=O)CC(C)(C)C1(O)/C=C/C(C)=C\C(=O)O (stereo not drawn)
not listed: [14]
inactive: all other assays above

O=C(OCCOCCO)c1ccccc1Nc1cccc(C(F)(F)F)c1
not listed: [4] | [5] | [6] | [15] | [20]
inactive: all other assays above

Source: PubChem BioAssay (Tox21)
